ELG1 genotox = genotoxicity induction in ELG1-luciferase HEK293T cells | Potency, µM (top dose mostly 46 µM), without a hit: top-dose activity change, positive = activation, hits mostly activators | AID 504466 | 330,000 tested, 1.3% active | HEK293T ELG1-luciferase reporter, luminescence, 16 h; further: % of control where 0% means no effect; nearly all actives have a fitted effect of over 60% in size
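After overnight (16 hr) compound treatment at 37 °C, ELG1-luciferase HEK293T cells were lysed with ONE-Glo; luminescence quantified 30 min later at room temperature.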
FLuc counter = counter-screen for miR-21 project: firefly luciferase inhibitors or activators | P08659 | purified FLuc, Km substrates, luminescence inhibition | Potency, µM (doses to about 57.5 µM), for inactives: at the top dose activity change, negative = inhibition, usual class: inhibitors | 360,000 tested, 6.9% active;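 further: plate controls were vehicle for no effect and reference inhibitor for full effect; nearly all actives have a fitted effect of over 55% in size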
Target sequence (P08659 whole entry, looked up): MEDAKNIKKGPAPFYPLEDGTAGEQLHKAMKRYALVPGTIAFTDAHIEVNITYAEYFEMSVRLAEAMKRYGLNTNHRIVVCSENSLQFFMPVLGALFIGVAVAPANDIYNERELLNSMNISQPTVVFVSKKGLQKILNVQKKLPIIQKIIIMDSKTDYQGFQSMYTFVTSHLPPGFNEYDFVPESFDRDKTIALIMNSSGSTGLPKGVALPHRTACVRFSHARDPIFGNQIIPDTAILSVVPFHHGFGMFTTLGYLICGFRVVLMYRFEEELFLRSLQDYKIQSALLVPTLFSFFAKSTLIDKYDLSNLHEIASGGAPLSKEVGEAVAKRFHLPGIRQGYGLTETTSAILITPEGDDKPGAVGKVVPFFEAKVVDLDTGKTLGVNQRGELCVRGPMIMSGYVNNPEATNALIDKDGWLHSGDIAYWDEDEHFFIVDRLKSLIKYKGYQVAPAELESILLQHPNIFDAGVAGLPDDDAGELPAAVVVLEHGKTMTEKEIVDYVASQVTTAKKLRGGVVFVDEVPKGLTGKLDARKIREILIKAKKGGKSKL
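Purified P. pyralis luciferase, 10 nM final, with Km-level 10 uM D-luciferin and 10 uM ATP in 50 mM Tris acetate pH 7.5, 10 mM Mg acetate, 0.01% Tween-20, 0.05% BSA; 6-point qHTS titration about 60 µM downward; luminescence read.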
Rab9 prom act = Rab9 promoter activation. Potency, µM (titrated, usually from 9.22 µM), without a hit: at the top dose activation, negative = inhibition, hits mostly activators. AID 485297. 320,000 tested, 2.8% active. Huh7 Rab9 promoter-luciferase reporter, luminescence, 24 h; further: % of control where 0% means no effect; nearly all actives have a fitted effect of over 60% in size
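Measured in stably transfected Huh7 cells bearing a Rab9 promoter–luciferase construct: 24 h compound treatment at 37 °C, followed by luminescence detection.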
SMN2 splice enh = enhancers of SMN2 splice variant expression. AID 1458. HEK293 SMN2-luciferase splicing reporter, luminescence, 30-36 h. 210,000 tested, 2.8% active. Potency, µM (series often up to 46.1 µM), for inactives: at the top dose activity change, positive = activation, usual class: activators; further: % of control where 0% means no effect; nearly all actives have a fitted effect of over 55% in size
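qHTS luciferase splicing reporter: luminescence rises when SMN2 exon 7 is included in transfected HEK293 cells. Compound exposure lasted 30-36 h at 37C, with 4.5 mM final sodium butyrate as control, followed by a ONE-Glo read.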
NPC1 prom act = NPC1 promoter activation; Potency, µM (top dose mostly 9.22 µM), for inactives: at the top dose activation, hits mostly activators; 320,000 tested, 2.4% active; AID 485313; Huh7 NPC1 promoter luciferase reporter, 24 h; further: % of control where 0% means no effect; nearly all actives have a fitted effect of over 60% in size
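Luciferase expression driven by the NPC1 promoter was measured in stably transfected Huh7 cells after a 24 h compound incubation, using a luciferase reagent and a luminescence read.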
* hit, by the source's call; ? = inconclusive; · = not tested or not shown; [ ] = dose if it differs, or a comment. Rows were chosen to be rich in hits. Some 7.5% of all compounds tested hit in one or more screens of this group. The call rests on the fitted dose curve; in most records, active means well fitted curve in the direction sought with a large enough effect; inconclusive means small, poorly fitted or top-dose-only effect, or another doubt; inactive means no such curve, though single readings can be large; an effect the other way counts as inactive or inconclusive. Potency means the concentration at half of the fitted maximal effect.

SMILES | ELG1 genotox | FLuc counter | Rab9 prom act | SMN2 splice enh | NPC1 prom act
Cc1ccc(-c2nn(-c3ccccc3)cc2C=O)o1 | ? | 3.01µM* | ? | 10µM* | 8.7%
Cc1ccccc1N=C1NN=C(c2ccccc2F)CS1 | 18.0% | 21.3µM* | ? | 11.2µM* | ?
O=c1cc(-c2ccc(O)c(O)c2)oc2ccccc12 | · | · | · | 14.1µM* | ·
COc1ccc(CCNC(=O)c2nnn(-c3ccccc3OC)c2N)cc1OC | -2.9% | -0.4% | 16.5% | -0.9% | -2.8%
COc1ccc(-c2csc(NC(=O)COC(=O)c3ccco3)n2)cc1 | ? | ? | 3.16µM* | 12.6µM* | 3.98µM*
COc1ccc(NC2=Nc3cccc4cccc2c34)cc1OC | -2.6% | ? | -2.5% | -8.8% | 6.0%
CCCCC/C=C/C1=CC(=O)C[C@H](c2ccc(OC)c(OC)c2)C1 | -2.2% | -4.3% | 1.3% | · | 0.2%
N#C/C(=C\c1ccc[nH]1)C(=O)Nc1ccccc1[N+](=O)[O-] | ? | -6.5% | ? | · | ?
COc1cccc(NC(=O)c2oc3ccccc3c2NC(=O)c2ccc3c(c2)OCO3)c1 | -6.8% | 2.69µM* | 28.3% | 0.8% | 15.6%
O=C(Nc1ccc(F)c(F)c1)NC1CCCCC1 | 9.0% | 15.1µM* | ? | 4.47µM* | ?
COc1cc(OC)c(S(=O)(=O)Nc2ccc(C)cn2)cc1NC(C)=O | 0.6% | -0.3% | 2.6% | 2.8% | -9.5%
Cc1c(C(=O)Nc2cccc(C(F)(F)F)c2)oc2ccc3c(c12)C(=O)CC(C)(C)O3 | · | 3.38µM* | · | · | ·
Cc1c(CCC(=O)N2CCC(C(=O)O)(c3ccccc3)CC2)c(=O)oc2cc3oc4c(c3cc12)CCCC4 | 8.8% | 13.5µM* | 4.2% | · | 12.1%
CCOc1ccccc1OCCCOc1ccc(C)cc1Br | 10.8% | 10.7µM* | 19.3% | 2.0% | 4.5%
CCC(C)N(C(=O)COC(=O)c1ccc(=O)n(Cc2ccccc2)n1)C1CCS(=O)(=O)C1 (centres undefined) | -4.1% | 4.3% | -1.7% | · | -0.5%
O=c1c2ccccc2cnn1-c1ccc2ccccc2c1 | ? | 1.2µM* | 1.78µM* | 5.01µM* | 1.41µM*
S=C(NCCCn1ccnc1)Nc1cccc(Cl)c1 | -3.5% | -0.4% | 2.7% | 10.8% | 3.4%
CC1=NN(c2nc3ccccc3[nH]2)C(=O)/C1=C/N(C)C | -9.7% | 2.13µM* | 1.41µM* | · | 1.78µM*
CCCCOc1ccc2ccccc2c1C=O | 12.1% | 21.3µM* | 20.0% | -0.6% | 19.6%
Cc1cnc(=O)[nH]c1SCc1cccc([N+](=O)[O-])c1 | 1.1% | -4.4% | 5.9% | · | -3.9%
CCOc1ccc(NC(=O)CN(C)C(=O)COc2cccc3c2OC(C)(C)C3)cc1OCC | 2.4% | 2.7% | -9.6% | · | -2.6%
Cc1ccc(-c2csc(N=C(N)N)n2)cc1 | 14.4% | 15.1µM* | ? | · | ?
FC(F)Oc1ccc(C2N=C(c3ccccc3)NO2)cc1 (centres undefined) | ? | 4.78µM* | 1.58µM* | · | 2.82µM*
O=C(COc1ccccc1Br)NC1CC1 | ? | -16.6% | 4.1%[1.84 µM] | · | 11.9%
CCCCc1ccc(NC(=S)N2CCC(O)CC2)cc1 | 9.3% | ? | 23.1% | -6.2% | 9.3%
SMILES | ELG1 genotox | FLuc counter | Rab9 prom act | SMN2 splice enh | NPC1 prom act
O=c1cc(-c2ccccc2)oc2ccccc12 | 20.6µM* | ? | ? | ? | ?
CCN(C(=O)COC(=O)c1ccc[nH]c1=O)c1cccc2ccccc12 | 0.5% | · | · | · | ·
CC(C)(C)c1ccc(-c2nc(C#N)c(NCCCn3ccnc3)o2)cc1 | -2.2% | 21.3µM* | -0.8% | · | -3.8%
Cc1ccc(SCc2cn3ccccc3n2)cc1 | 5.17µM* | 5.36µM* | 1.58µM* | · | 1.26µM*
COc1ccc(C(=O)Nc2ccc(C3CC3(Cl)Cl)cc2)cc1 (centres undefined) | 13.6% | 1.51µM* | ? | · | 25.0%
CCOC(=O)c1c(-c2ccc(C)cc2)csc1NC(=O)c1cc2ccccc2oc1=O | -14.3% | -14.6% | 4.1% | -58.2% | -18.1%
Cc1ccc(S(N)(=O)=O)cc1NC(=O)/C=C/c1ccc2c(c1)OCO2 | 0.9% | 23.9µM* | 3.2% | -4.6% | -0.7%
Cn1c(N=Nc2ccccc2)nc2ccccc21 | 1.16µM* | 0.477µM* | 0.398µM* | 0.631µM* | 0.708µM*
COc1cccc(/C=C2\SC(=S)N(CC3CCCO3)C2=O)c1 (centres undefined) | 5.9% | 10.7µM* | -8.2% | -19.8% | -2.6%
O=C(CN1C(=O)COc2ccc(S(=O)(=O)N3CCOCC3)cc21)N1CCN(c2ccccc2)CC1 | · | 0.2% | · | · | ·
CCc1ccc(CN(C)C(=O)C2CCC(=O)N(Cc3ccccn3)C2)cc1 (centres undefined) | 2.0% | -0.3% | -4.1% | · | -4.9%
CSc1ccc(CCNC(=O)c2cnc3c(C)cccn3c2=O)cc1 | · | -4.6% | · | · | ·
COc1ccccc1C(=O)NC(=O)COC(=O)Cn1[nH]c(=O)c2ccccc2c1=O | -9.6% | 2.7% | -2.9% | · | 1.0%
O=C1N/C(=C/c2cccs2)C(=O)N1Cc1ccc(Br)cc1 | 4.9% | -2.0% | 1.0% | 7.0% | -0.9%
CCN(CC)C(=O)Cn1c(=O)n(-c2ccc(C)c(C)c2)c(=O)c2c3c(sc21)CCCCC3 | · | -17.4% | · | -4.8% | ·
COc1ccc(C(=O)Nc2nc3ccccc3c(=O)[nH]2)cc1 | ? | 2.69µM* | 0.398µM* | 12.6µM* | 0.708µM*
CC(C)CN1C(=O)c2ccc(C(=O)Nc3ccc(O)cc3C(=O)O)cc2C1=O | -2.0% | 6.01µM* | 11.7% | · | -2.6%
O=[N+]([O-])c1ccc(-[n+]2ccc3ccccc3c2)c([N+](=O)[O-])c1 | ? | 1.2% | -42.9% | · | -45.4%
COc1ccc(-c2cc(=O)c3c(O)cc(O)cc3o2)cc1 | ? | 1.9µM* | 3.16µM* | ? | ?
COc1ccc(/C=N/N=C2/NC(=O)C(CC(=O)O)S2)cc1OS(=O)(=O)c1ccccc1 (centres undefined) | 1.2% | ? | -7.1% | 3.0% | -1.4%
COc1ccc(-c2nc3c(C#N)c[nH]n3c2NC2CCCC2)cc1 | · | -11.2% | · | · | ·
CN(Cc1ccon1)Cc1cn(Cc2ccccc2)nc1-c1ccc2c(c1)OCO2 | -8.9% | -1.2% | 0.2% | · | 5.7%
COc1ccc(-c2nc3ccc([N+](=O)[O-])cc3o2)cc1 | 6.51µM* | 0.757µM* | 1.12µM* | 11.2µM* | 1.58µM*
c1ccc(-c2ccc(-c3cn4c(n3)CCC4)cc2)cc1 | ? | 0.849µM* | ? | 27.4% | 0.447µM*
O=c1oc2ccccc2cc1-c1cn2cccnc2n1 | ? | 4.26µM* | 0.562µM* | 4.47µM* | 1µM*
C/C(N)=C(/C#N)C(=O)COC(=O)c1cc2c(s1)CCCC2 | ? | 15.1µM* | -19.3% | 24.1% | 0.6%
CCN(CC)S(=O)(=O)c1cc(C(=O)OCC(=O)Nc2cccc(S(=O)(=O)N(C)C)c2)ccc1F | 3.1% | -11.5% | -5.1% | · | -7.1%

High-throughput results: PubChem BioAssay, National Center for Advancing Translational Sciences (NCATS)
